# Screens from PubChem.
# VACV mCherry inh – inhibitors of vaccinia virus infection (mCherry reporter signal). Vaccinia virus mCherry reporter infection, fluorescence. AID 720579. Potency, µM (top dose mostly 36.5 µM), for the others: at the top dose activity change, negative = inhibition, actives largely listed as inhibitors. 310,000 tested, 0.63% active; calls by dose curve; tested in A549 cells; note: % is set by controls: 0 for no effect and ±100 for the full control effect; nearly all actives have a fitted effect of over 35% in size
# Pf growth 96h – inhibits malaria parasite growth, 96 h; 320,000 tested, 6.9% active; Potency, µM (doses to about 28.7 µM), for the others: top-dose activity change, negative = inhibition, most hits filed as inhibitors; AID 504834; P. falciparum luciferase reporter growth, 96 h; note: % is set by controls: 0 for no effect and ±100 for the full control effect
#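 P. falciparum expressing integrated firefly luciferase grown in erythrocytes (2% hematocrit, 0.05% parasitemia final) with compounds for 96 hours at 37 C, 5% CO2. Growth inhibition read as loss of luminescence after adding luciferase detection reagent.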
# Pf growth 48h – P. falciparum growth inhibition at 48 hours (one generation) | P. falciparum luciferase growth in erythrocytes, 48 h | Potency, µM (titrated, usually from 28.7 µM), for the others: top-dose activity change, negative = inhibition, hits mostly inhibitors | AID 504832 | 310,000 tested, 5.9% active; note: % is set by controls: 0 for no effect and ±100 for the full control effect
#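 Luminescence readout; reporter = integrated firefly luciferase in P. falciparum. RBC culture at 2% hematocrit, 0.1% parasitemia final, 37 C/5% CO2; decreased signal taken as growth inhibition.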
# NS1 inh – inhibitors of influenza NS1 protein function; 270,000 tested, 0.4% active; AID 2326; Potency, µM (highest dose often 46.1 µM), for inactives: at the top dose activity, positive = more growth; calls by dose curve; note: actives are rising curves; nearly all actives have a fitted effect of over 50% in size
#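 S. cerevisiae expressing influenza A NS1, grown in glucose, washed, then diluted 1:100 into pH 6.0 -URA galactose medium with 23 nl compound. Growth recovery read as OD600; NS1-free strain serves as control.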
# VACV Venus inh – vaccinia inhibition (Venus reporter); Potency, µM (top dose mostly 36.5 µM), for the others: at the highest dose activity change, negative = inhibition, usual class: inhibitors; AID 720580; Vaccinia virus Venus reporter expression, fluorescence; 330,000 tested, 0.46% active; calls by dose curve; tested in A549 cells; note: % is set by controls: 0 for no effect and ±100 for the full control effect; nearly all actives have a fitted effect of over 30% in size
# HCV inhibitor – HCV inhibition. Huh7.5.1 HCVcc-Cre infection, luciferase reporter, 44 h. Potency, µM (highest dose often 41.8 µM), inactives show top-dose activity change, negative = inhibition, most hits filed as inhibitors. 340,000 tested, 3.4% active; note: % is set by controls: 0 for no effect and ±100 for the full control effect
#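 HCVcc-Cre virus at an moi near 0.5 was added right after compound to cells cultured 4 h from seeding (1,000 cells/well). Luciferase activity was determined 44 h later, 15 min after substrate addition at RT.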
# Active calls of the source: *; i = inactive; ? = inconclusive; · = no result shown; [ ] = remark or other dose. Sampled rows, rich in hits. Any-hit rate of the full collection: about 11%. Unless noted, calls come from the whole dose curve; as a rule, active = well fitted inhibition curve with a large enough effect; inconclusive = small, poorly fitted or top-dose-only effect, or another doubt; inactive = no such curve, though single readings can be large or run the other way. Potency is the fitted concentration of half-maximal effect.
SMILES,VACV mCherry inh,Pf growth 96h,Pf growth 48h,NS1 inh,VACV Venus inh,HCV inhibitor
O=c1cc(-c2ccccc2)nc(SCc2nc(-c3ccccc3Cl)no2)[nH]1,-6%,·,·,·,-1%,·
Cc1nc(Nc2ccc(Cl)cc2Cl)sc1C(=O)Nc1ccccc1,i,12µM*,?,5%,4%,10µM*
C/C(=N\NC(=O)Cc1c(C)[nH][nH]c1=O)c1cccc(Br)c1,-14%,?,-4%,4%,-9%,8%
O=C1NC(=O)C(c2cn(-c3ccccc3)nc2-c2ccc(F)cc2)N1 (stereo not given),i,?,4.7µM*,11%,-4%,-4%
O=[N+]([O-])c1ccc2[nH]c(O)c(N=NC(=S)Nc3cccnc3)c2c1,·,?,?,15%,·,3%
CC1Sc2ccc(S(=O)(=O)CCC(=O)NCc3ccccc3)cc2NC1=O (stereo not given),·,?,-1%,1%,·,-1%
Cc1cc(C(=O)COC(=O)c2ccc(N)c([N+](=O)[O-])c2)c(C)n1Cc1ccc2c(c1)OCO2,-21%[7.34 µM],7%,3%,-1%,-7%[7.34 µM],13µM*
COc1cccc(CN2CCN(c3ccc(F)cc3)CC2)c1OC,?,·,·,·,-16%,·
COC(=O)c1sc(N)nc1CCNC(=O)OC(C)(C)C,3%,·,·,·,-7%,·
Cc1ccc(S(=O)(=O)N2CCOCC2)cc1C(=O)Nc1nc(-c2cccnc2)cs1,-27%,-9%,9.3µM*,-12%,-4%,-15%
O=C(CNC(=O)c1ccccc1)OCC(=O)c1ccc(Cl)s1,·,2%,-3%,·,·,3%
CCOc1ccc2nc(NC3=NC(C)(C)C=C(C)N3)nc(C)c2c1,·,?,·,-1%,·,?
CN(C)/C=N/c1sc2c(c1C#N)CCC2,-10%,·,0%,-10%,-6%,-3%
COc1cccc(C(NC(C)=O)c2ccc3cccnc3c2O)c1 (stereo not given),?,30%,?,-129%,?,4.5µM*
O=C(NCCc1ccccc1)c1ccc(NC(=O)c2cccnc2)cc1,·,-16%,-11%,5%,·,-3%
O=S(=O)(c1ccc(OC(F)(F)F)cc1)N1CCC(O)(c2cccc(C(F)(F)F)c2)CC1,·,6%,?,-2%,·,8.9µM*
Cc1ccc(S(=O)(=O)N(C)c2ccc(C(=O)NCCc3ccccc3)cc2)cc1,-7%,10µM*,?,2%,-23%,·
COc1ccc(C(=O)CC(c2ccc(OC)c(OC)c2)c2c(O)c3ccccc3oc2=O)cc1OC (stereo not given),i,·,·,·,-17%,·
COc1cccc(C(=O)Nc2sc(C(C)C)cc2C(N)=O)c1OC,·,13µM*,?,-152%,·,?
Cn1cc(-c2cc3n(n2)CCC(=O)N3CCCC(=O)NCc2ccccc2Cl)c2ccccc21,-2%,·,·,·,-2%,·
COc1cc(C2CC(=O)Oc3cc4c(cc32)OCO4)cc(OC)c1OC (stereo not given),i,·,·,·,-4%,-7%
COC(=O)c1c(-c2ccc3ccccc3c2)csc1NC(=O)Cc1ccc(OC)c(OC)c1,·,9.3µM*,8.3µM*,-5%,?,?
COCCSc1nnc(NC(=O)COC)s1,·,15%,3%,-11%,·,9%
O=C(Nc1ccc(CN2CCCCC2)cc1)c1cc(Br)ccc1Cl,-11%,?,12µM*,2%,-17%,?
COc1ccc(C2/C=C\CN(S(=O)(=O)c3ccc(-c4ccccc4)cc3)CC(=O)N2Cc2ccc(F)cc2)cc1 (stereo not given),17%,4.7µM*,12µM*,7%,-3%,-19%
SMILES,VACV mCherry inh,Pf growth 96h,Pf growth 48h,NS1 inh,VACV Venus inh,HCV inhibitor
OC(c1ccc(F)cc1)c1nc(-c2ccc(Cl)cc2)cs1 (stereo not given),-27%,·,·,·,?,·
CN1CCN(c2ccccc2NC(=O)c2cccc(OCc3ccccc3)c2)CC1,?,·,5.2µM*,-35%,?,?
O=C1CC2(CCCCC2)Oc2ccc(O)cc21,·,4.1µM*,-24%,-31%,·,15%
CC(=O)c1c(C)[nH]c(C(=O)OCC(=O)NCCc2ccc(F)cc2)c1C,·,?,?,-4%,·,?
Cc1cccc(OCC(=O)Nc2nc3ccc([N+](=O)[O-])cc3s2)c1C,-7%,31%,2%,3%,-13%,15%
CN([C@@H](Cc1ccc(OS(=O)(=O)c2cccc3cnccc23)cc1)C(=O)N1CCN(c2ccccc2)CC1)S(=O)(=O)c1cccc2cnccc12,-4%,1µM*,0.93µM*,?,-11%,2.8µM*
